The values below come from PubChem BioAssay (Tox21).

A short description of test [1]: qHTS RealTime-Glo MT Cell Viability Assay in HepG2 cells - 8 hour (AID 1224873). Note: % is set by controls: 0 for no effect and ±100 for the full control effect; nearly all actives have a fitted effect of over 55% in size. An outline of the steps:
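HepG2 cells (600/well) mixed with RealTime-Glo MT reagent, settled 5 h at 37 C/5% CO2 before compound addition. Nonlytic NanoLuc luminescence from viable-cell prosubstrate reduction read repeatedly during 40 h treatment at 37 C.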
(In general: Quantitative high-throughput screening tests each substance at several concentrations.)

The nature of test [2]: A CellTox Green Cytotoxicity Assay to monitor cytotoxicity in HepG2 cells - 16 hour (AID 1224876). For cytotoxicity increase: % is set by controls: 0 for no effect and ±100 for the full control effect. Note: nearly all actives have a fitted effect of over 45% in size. Note: potency is the fitted concentration of half-maximal effect. An outline of the steps: (§1)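 HepG2 cells were seeded together with the CellTox Green dye at 600 cells/well, left 5 h at 37 C/5% CO2, then given compounds in DMSO. Fluorescence from dye bound to dead-cell DNA was read repeatedly over 40 h of treatment at 37 C.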
Test [3] in a line: qHTS RealTime-Glo MT Cell Viability Assay in HepG2 cells - 32 hour (AID 1224877). Note: nearly all actives have a fitted effect of over 55% in size. Note: potency is the fitted concentration of half-maximal effect. Put shortly: (§2)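 Compound treatment began 5 h after plating HepG2 cells (600/well) with NanoLuc luciferase and prosubstrate. Plates stayed at 37 C for 40 h; luminescence was captured at six time points, 0 h through 40 h.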
Test [4] can be described thus: A CellTox Green Cytotoxicity Assay to monitor cytotoxicity in HepG2 cells - 24 hour (AID 1224878). For Cytotoxicity: % is set by controls: 0 for no effect and ±100 for the full control effect. Note: nearly all actives have a fitted effect of over 45% in size. Note: potency is the fitted concentration of half-maximal effect. An outline of the steps:
as §1

Test [5] in a line: A CellTox Green Cytotoxicity Assay to monitor cytotoxicity in HepG2 cells - 40 hour (AID 1224879). For cytotoxicity increase: % is set by controls: 0 for no effect and ±100 for the full control effect. Note: nearly all actives have a fitted effect of over 40% in size. Note: potency is the fitted concentration of half-maximal effect. An outline of the steps:
as §1

Test [6] can be described thus: qHTS RealTime-Glo MT Cell Viability Assay in HEK293 cells - 0 hour (AID 1224880). Note: top concentration of the series differs between compounds; % is set by controls: 0 for no effect and ±100 for the full control effect; nearly all actives have a fitted effect of over 45% in size. Put shortly:
(§3)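 HEK293 cells mixed with RealTime-Glo reagents (NanoLuc plus cell-permeant prosubstrate) at 600 cells/well, preincubated 5 h at 37 C/5% CO2, then given 23 nL compound in DMSO. Nonlytic luminescence from viable cells was read at 0, 8, 16, 24, 32 and 40 h.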

A short description of test [7]: A CellTox Green Cytotoxicity Assay to monitor cytotoxicity in HepG2 cells - 0 hour (AID 1224882). For Cytotoxicity: % is set by controls: 0 for no effect and ±100 for the full control effect. Note: nearly all actives have a fitted effect of over 35% in size. Note: potency is the fitted concentration of half-maximal effect. An outline of the steps:
as §1

The nature of test [8]: A CellTox Green Cytotoxicity Assay to monitor cytotoxicity in HEK293 cells - 8 hour (AID 1224884). Note: nearly all actives have a fitted effect of over 35% in size. Note: potency is the fitted concentration of half-maximal effect. Put shortly: (§4)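 HEK293 cells premixed with CellTox Green dye were seeded at 600 cells/well and left 5 h at 37 C/5% CO2 before pin transfer of 23 nL compound in DMSO. Fluorescence from dye bound to dead-cell DNA was read during 40 h treatment.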
The nature of test [9]: qHTS RealTime-Glo MT Cell Viability Assay in HepG2 cells - 16 hour (AID 1224885). Note: nearly all actives have a fitted effect of over 50% in size. Note: potency is the fitted concentration of half-maximal effect. Put shortly: as §2
Test [10] can be described thus: qHTS RealTime-Glo MT Cell Viability Assay in HepG2 cells - 0 hour (AID 1224889). Note: % is set by controls: 0 for no effect and ±100 for the full control effect; nearly all actives have a fitted effect of over 50% in size. Put shortly: as §2
Test [11] is described as follows: A CellTox Green Cytotoxicity Assay to monitor cytotoxicity in HepG2 cells - 8 hour (AID 1224890). Note: nearly all actives have a fitted effect of over 45% in size. Note: potency is the fitted concentration of half-maximal effect. An outline of the steps:
as §1

The nature of test [12]: qHTS assay to identify small molecule antagonists of the estrogen receptor alpha (ER-alpha) signaling pathway using the BG1 cell line in the presence of 0.1 nM 17-beta-estradiol - cell viability counter screen (AID 1259241). Note: % is set by controls: 0 for no effect and ±100 for the full control effect; nearly all actives have a fitted effect of over 40% in size. An outline of the steps:
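Cytotoxicity counter-screen: live-cell protease activity measured by fluorescence (30 min reagent step) in the same wells. Cells were VM7Luc4E2 with endogenous ER-alpha and ERE-driven luciferase, treated 22 hr at 37C alongside 0.1 nM 17beta-estradiol final.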

Test [13] is described as follows: A CellTox Green Cytotoxicity Assay to monitor cytotoxicity in HEK293 cells - 32 hour (AID 1224881). Note: nearly all actives have a fitted effect of over 40% in size. Note: potency is the fitted concentration of half-maximal effect. Put shortly: as §4
The nature of test [14]: qHTS RealTime-Glo MT Cell Viability Assay in HEK293 cells - 24 hour (AID 1224886). Note: nearly all actives have a fitted effect of over 50% in size. Note: potency is the fitted concentration of half-maximal effect. An outline of the steps: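 Quantitative high-throughput screen of the Tox21 10K library in HEK293: cells and RealTime-Glo reagents plated together, compound added at 5 h, luminescence monitored through 40 h at 37 C.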
Test [15] in a line: A CellTox Green Cytotoxicity Assay to monitor cytotoxicity in HEK293 cells - 16 hour (AID 1224888). Note: nearly all actives have a fitted effect of over 35% in size. Note: potency is the fitted concentration of half-maximal effect. Put shortly: as §4
Test [16] is described as follows: qHTS RealTime-Glo MT Cell Viability Assay in HEK293 cells - 40 hour (AID 1224874). Note: potency is the fitted concentration of half-maximal effect; nearly all actives have a fitted effect of over 50% in size. The note with it: RealTime-Glo luminescence; max response: stronger effect = lower value. Put shortly:
as §3

Test [17] can be described thus: A CellTox Green Cytotoxicity Assay to monitor cytotoxicity in HEK293 cells - 24 hour (AID 1224875). Note: nearly all actives have a fitted effect of over 45% in size. Note: potency is the fitted concentration of half-maximal effect. An outline of the steps: as §4
Test [18] in a line: A CellTox Green Cytotoxicity Assay to monitor cytotoxicity in HepG2 cells - 32 hour (AID 1224883). Note: nearly all actives have a fitted effect of over 50% in size. Note: potency is the fitted concentration of half-maximal effect. Put shortly: as §1
Test [19] is described as follows: qHTS RealTime-Glo MT Cell Viability Assay in HEK293 cells - 8 hour (AID 1224887). Note: nearly all actives have a fitted effect of over 50% in size. Note: potency is the fitted concentration of half-maximal effect. Put shortly:
as §3

Values joined by “and” are separate entries in the source; they are usually repeats but may differ in a detail not shown here. Equal values may be shown once. Inconclusive results are not listed. More than one record can exist for a structure, and the calls need not agree. Active and inactive are the calls of the source. Calls come from the whole dose curve; as a rule, active = well fitted curve in the direction sought with a large enough effect in the repeat runs; inconclusive = weak or mixed curves; inactive = no such curve, though single readings can be large; an effect the other way counts as inactive or inconclusive.

Turning to `CN(C/C=C/C#CC(C)(C)C)Cc1cccc2ccccc12`, the Potency result in [1], in [2], in [3], in test [4], in [5] and in test [6] was “inactive” in each case. The Potency result in test [7], in test [8], in test [9], in test [10], in test [11] and in test [12] was “inactive” in each case.

Regarding `Nc1c2ccccc2nc2ccccc12`, the Potency result in test [2] was “inactive and 13.4 µM (active)”; in test [3], 24.2 µM (active) and 10.7 µM (active); in test [4], 10.7 µM (active); in [5], 10.8 µM (active) and 10.7 µM (active); in [13], 43.1 µM (active); in test [14], 7.66 µM (active) and 21.3 µM (active). For the same compound, the Potency result in test [6], in [7], in test [8], in test [15], in test [10] and in test [11] was “inactive” in each case. Also, in [12], the Potency entry is “inactive”.

Turning to `Cc1[nH]cnc1C[C@H]1CCc2c(C)c3ccccc3n2C1=O`, the Potency in test [16] is 23.9 µM (active); in [17] it was 47.8 µM (active); in test [2] it was 38 µM (active); in [3] it was 42.6 µM (active); in test [4], 38 µM (active); in test [5], 33.8 µM (active). The Potency in test [13] is 47.8 µM (active); in [18] it was 38 µM (active); in test [14], 33.8 µM (active). Also, the Potency result in [6], in test [7], in test [15], in [10] and in test [12] was “inactive” each time.

Consider `COc1cc(-c2nc(NC(=O)c3cc4cc(C)cc(C)c4n3CC(=O)O)sc2CCC2CCCCC2)c(OC)cc1Cl`, for which the Potency in test [16] is 22.5 µM (active); in test [3], 40 µM (active); in [5], 44.9 µM (active); in test [7], 44.9 µM (active); in test [9], 35.7 µM (active); in [14], 40 µM (active). In addition, in test [11], the Potency was 40 µM (active). For the same compound, the Potency entry in [17], in test [6], in test [13], in [15] and in test [12] was “inactive” in each case.

As for `COc1ccc(-c2ccc3cc(C(=O)O)ccc3c2)cc1C12CC3CC(CC(C3)C1)C2`, the Potency in [16] was 4.77 µM (active); in [4], 23.9 µM (active); in test [5], 19 µM (active); in [18], 21.3 µM (active); in test [14], 4.77 µM (active). Besides, the Potency result in test [17], in test [6], in [13], in test [8], in [19] and in [15] was “inactive” in each case. Moreover, the Potency entry in test [10] and in [12] was “inactive” in each case.

With `CCCCCCCCCCCC(=O)NCCCN(C)C`, the Potency in test [16] was 34.7 µM (active); in test [17], 54.9 µM (active); in test [2], 43.6 µM (active); in test [3], 38.9 µM (active); in test [4], 34.7 µM (active); in [5], 30.9 µM (active). For the same compound, the Potency in [18] is 24.5 µM (active); in test [9], 49 µM (active); in test [14], 43.6 µM (active); in test [19] it was 49 µM (active); in test [15] it was 54.9 µM (active); in test [11] it was 54.9 µM (active). Moreover, the Potency result in test [7] and in [10] was “inactive” in each case.

For the compound `NNc1nc(-c2ccccc2)cs1`, the Potency entry in [17], in test [2], in test [3], in test [4], in [5] and in test [6] was “inactive” each time. Besides, the Potency result in [13], in test [7], in test [18], in test [9], in test [15] and in [10] was “inactive” throughout. In addition, the Potency entry in test [11] and in test [12] was “inactive” in each case.

With `N/C(=N\N=C\c1ccc(Cl)cc1)N/N=C/c1ccc(Cl)cc1`, the Potency in test [17] is 23.9 µM (active); in test [2], 21.3 µM (active); in test [4] it was 21.3 µM (active); in test [5] it was 23.9 µM (active); in test [13] it was 23.9 µM (active); in [18], 23.9 µM (active). Moreover, the Potency in test [8] was 23.9 µM (active); in test [15], 23.9 µM (active); in test [11], 21.3 µM (active). Also, in test [7], the Potency result is “inactive”.

Take `CNCc1cc(F)ccc1Oc1ccc(Cl)c(Cl)c1`: the Potency in test [17] is 49 µM (active); in [2], 54.9 µM (active); in [3], 54.9 µM (active); in [4], 49 µM (active); in [5] it was 49 µM (active); in test [13], 49 µM (active). The Potency in [18] is 49 µM (active); in test [9], 49 µM (active); in test [14], 38.9 µM (active). Moreover, the Potency result in [7] and in test [8] was “inactive” in each case.

Take `O=C(OC[C@H]1O[C@@H](OC(=O)c2cc(O)c(O)c(OC(=O)c3cc(O)c(O)c(O)c3)c2)[C@H](OC(=O)c2cc(O)c(O)c(OC(=O)c3cc(O)c(O)c(O)c3)c2)[C@@H](OC(=O)c2cc(O)c(O)c(OC(=O)c3cc(O)c(O)c(O)c3)c2)[C@@H]1OC(=O)c1cc(O)c(O)c(OC(=O)c2cc(O)c(O)c(O)c2)c1)c1cc(O)c(O)c(OC(=O)c2cc(O)c(O)c(O)c2)c1`: the activity change was -38.6% [at 15.8 µM, stronger effect = higher value] (inactive) in test [17] and -38.7% [at 15.8 µM, stronger effect = higher value] (inactive) in [15]. The cytotoxicity increase in test [2] is -47.1% [at 15.8 µM] (inactive); in [5] it was -56% [at 15.8 µM] (inactive); in [13], -42.7% [at 15.8 µM] (inactive); in test [18], -61.4% [at 15.8 µM] (inactive); in test [11] it was -46.2% [at 15.8 µM] (inactive). For the same compound, the cytotoxicity in test [4] was -52.4% [at 15.8 µM] (inactive); in test [7], -19.7% [at 15.8 µM] (inactive). Further, the activity change, negative = cytotoxicity in test [6] is -3.48% [at 15.8 µM] (inactive); in [14], -14.1% [at 15.8 µM] (inactive); in test [19] it was -15.8% [at 15.8 µM] (inactive); in [10], -17.5% [at 15.8 µM] (inactive).

Regarding `CCCCCCCCCOC(=O)c1ccc(O)cc1`, the Potency in [16] was 38.3 µM (active); in [17], 38.3 µM (active); in test [2], 48.3 µM (active); in test [4], 48.3 µM (active); in test [5] it was 48.3 µM (active); in test [13] it was 38.3 µM (active). Also, the Potency in test [18] was 48.3 µM (active); in [14], 38.3 µM (active); in [19], 38.3 µM (active); in test [15] it was 38.3 µM (active). Besides, the Potency entry in test [3], in test [6], in test [7], in [10] and in test [11] was “inactive” throughout.

For the compound `Fc1ccc(C(c2ccc(F)cc2)N2CCN(C/C=C/c3ccccc3)CC2)cc1`, the Potency in test [16] is 19 µM (active). For the same compound, the Potency entry in [17], in test [2], in [4], in test [5], in test [6] and in test [7] was “inactive” in each case. The Potency entry in test [18], in [15], in test [10], in test [11] and in test [12] was “inactive” in each case.

For the compound `CC(=O)S[C@@H]1CC2=CC(=O)CC[C@]2(C)[C@H]2CC[C@@]3(C)[C@@H](CC[C@@]34CCC(=O)O4)[C@H]12`, the Potency entry in test [17], in [2], in test [6], in [7], in test [15] and in test [10] was “inactive” throughout. Also, the Potency entry in test [11] and in [12] was “inactive” each time. Also, the Potency in [5] and in [18] was 54.9 µM (active) each time.

On to `O=c1[nH]sc2cc(Cl)ccc12`, for which the Potency result in [17], in test [6], in test [7], in test [8], in test [19] and in test [15] was “inactive” in each case. The Potency entry in test [10] and in test [12] was “inactive” in each case.

In the case of `Cc1cc(=O)oc2cc(N(C)C)ccc12`, the Potency entry in test [17], in test [2], in [3], in test [4], in [5] and in test [6] was “inactive” in each case. Besides, the Potency entry in test [13], in [7], in test [18], in [15], in test [10] and in test [11] was “inactive” throughout.
